# Values without a mark were called inactive. The rule behind the calls is not given here.
# Assays:
# [1] = test system: Aerobactin synthetase IucA (Klebsiella pneumoniae hvKP1); experiment: Biochemical IucA enzyme inhibition primary screen of the Spectrum library (AID 1346200); details: malachite green pyrophosphate, A620, at 8 µM, stronger effect = lower value;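 note: 100% = wells without compound and 0% = wells lacking enzyme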
# [2] = test system: Aerobactin synthetase IucA (Klebsiella pneumoniae, hypervirulent); experiment: IucA enzyme inhibition, biochemical, LOPAC library, absorbance readout (AID 1346212); details: IucA enzyme assay, absorbance (OD) readout; stronger effect = lower value;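 tested at 8 µM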;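 note: 100% = no compound wells and 0% = no enzyme wells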
Structure (SMILES),activity remaining [1] [%],remaining activity [2] [%]
CN(C)CCC(c1ccccc1)c1ccccn1 (stereo not given),109,89.8
CC1=C(/C=C/C(C)=C/C=C/C(C)=C/C(=O)O)C(C)(C)CCC1,109,92
NC[C@H](O)c1ccc(O)c(O)c1,107,118
CCCCc1oc2ccccc2c1C(=O)c1cc(I)c(OCCN(CC)CC)c(I)c1,123,101
COc1cc2nc(N3CCN(C(=O)c4ccco4)CC3)nc(N)c2cc1OC,127,84.9
O=C1N=C(O)CN1/N=C/c1ccc(-c2ccc([N+](=O)[O-])cc2)o1,118,100
NC(=O)c1cccc(N)c1,121,113
CSc1ccc2c(c1)C(N1CCN(C)CC1)Cc1ccccc1S2 (stereo not given),103,114
Clc1cccc(Cl)c1NC1=NCCN1,119,122
CN1CCC[C@@H]1CCO[C@](C)(c1ccccc1)c1ccc(Cl)cc1,99.3,109
NC(=O)CC[C@H](N)C(=O)O,109,110
CCCOc1ccccc1-c1nc2n[nH]nc2c(=O)[nH]1,97.7,125
CCCCC1C(=O)N(c2ccccc2)N(c2ccccc2)C1=O,117,102
C[C@](N)(Cc1ccc(O)cc1)C(=O)O,120,110
COC(=O)C1=C(C)NC(C)=C(C(=O)OCCN(C)Cc2ccccc2)C1c1cccc([N+](=O)[O-])c1 (stereo not given),107,109
c1ccc([C@H]2CN3CCSC3=N2)cc1,117,112
CS(=O)(=O)Nc1ccc([N+](=O)[O-])cc1Oc1ccccc1,113,117
COc1cc(Cc2cnc(N)nc2N)cc(OC)c1OC,93.2,76.5
CC(COc1ccccc1)N(CCCl)Cc1ccccc1 (stereo not given),107,109
CCCNCC(O)COc1ccccc1C(=O)CCc1ccccc1 (stereo not given),104,112

Structure (SMILES),activity remaining [1] [%],remaining activity [2] [%]
CCCN(CCC)C(=O)C(CCC(=O)O)NC(=O)c1ccccc1 (stereo not given),115,99.4
Cn1c(=O)c2[nH]c(C3CCCC3)nc2n(C)c1=O,97.7,70.6
COc1cc2c(c(OC)c1OC)-c1ccc(OC)c(=O)cc1[C@@H](NC(C)=O)CC2,115,112
NS(=O)(=O)c1cc(C(=O)O)c(NCc2ccco2)cc1Cl,105,97.8
CN(C)CCOC(c1ccccc1)c1ccccc1,105,100
O=NN(CCCl)C(=O)NCCCl,123,115
COc1ccc2cc([C@H](C)C(=O)O)ccc2c1,101,91.4
COC(=O)C1=C(C)NC(C)=C(C(=O)OC)C1c1ccccc1[N+](=O)[O-],100,115
CN(C)CCN(Cc1cccs1)c1ccccn1,120,93
NC(N)=NCCCCN=C(N)N,119,90.7
O=C(/C=C/c1ccc(O)cc1)c1ccc(O)cc1O,98.7,93.6
NCCCCN=C(N)N,123,111
Cc1nnc(SCC2=C(C(=O)O)N3C(=O)[C@@H](NC(=O)Cn4cnnn4)[C@H]3SC2)s1,101,119
CCCNC(=O)NS(=O)(=O)c1ccc(Cl)cc1,118,103
NS(=O)(=O)c1cc2c(cc1Cl)NC(C1CC3C=CC1C3)NS2(=O)=O (stereo not given),122,95.7
Cc1ccc(S(=O)(=O)NC(=O)NN2CCCCCC2)cc1,117,91.6
Clc1ccc2c(c1)C(N1CCNCC1)=Nc1ccccc1O2,109,126
NNCCc1ccccc1,112,93.4
COc1ccc2c(c1)c(CC(=O)O)c(C)n2C(=O)c1ccc(Cl)cc1,103,92
CN[C@H](CC(=O)O)C(=O)O,118,118

# Reference: PubChem BioAssay
